Screens as filed in PubChem.
Only some compounds are listed: those with a hit (about 2.2% of all), similar ones and a draw of the others.
FMDV inh = foot and mouth disease virus antiviral activity. FMDV antiviral cell-based qHTS. Potency, µM (titrated, usually from 57.9 µM), for inactives: top-dose activity change, negative = inhibition, most hits filed as inhibitors. 410,000 tested, 1.2% active; calls by dose curve; tested in HEK293T cells; further: read-out not given here; nearly all actives have a fitted effect of over 45% in size
Vaccinia Venus = inhibitors of vaccinia virus (Venus reporter) | Vaccinia virus Venus reporter expression, fluorescence | Potency, µM (series often up to 36.5 µM), without a hit: at the top dose activity change, negative = inhibition, actives largely listed as inhibitors | 330,000 tested, 0.46% active; calls by dose curve; tested in A549 cells; further: nearly all actives have a fitted effect of over 30% in size
FBPA Giardia inh = blocks Giardia fructose-bisphosphate aldolase activity | A8B2U2 | purified Giardia FBPA | Potency, µM (highest dose often 59.6 µM), for the others: top-dose activity, negative = inhibition, usual class: inhibitors | 290,000 tested, 0.71% active | AID 2451; active means well fitted inhibition curve with a large enough effect; inconclusive means small, poorly fitted or top-dose-only effect, or effect the other way; further: nearly all actives have a fitted effect of over 55% in size
Target sequence (A8B2U2 whole entry, looked up): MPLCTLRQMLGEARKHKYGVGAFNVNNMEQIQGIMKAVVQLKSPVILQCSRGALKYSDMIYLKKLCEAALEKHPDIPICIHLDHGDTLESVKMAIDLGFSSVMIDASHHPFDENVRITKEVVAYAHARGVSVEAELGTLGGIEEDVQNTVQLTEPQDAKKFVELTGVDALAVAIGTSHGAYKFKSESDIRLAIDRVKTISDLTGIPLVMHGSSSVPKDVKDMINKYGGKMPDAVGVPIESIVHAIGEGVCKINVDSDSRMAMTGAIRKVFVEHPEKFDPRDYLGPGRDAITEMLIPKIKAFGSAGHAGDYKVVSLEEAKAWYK
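40 nM FBPA preincubated 10 min at RT with compound (up to 57.5 uM final), then substrate plus GAPDH/TPI/NAD/arsenate coupling and diaphorase/resazurin added. Fluorescence read after 20 min at RT, 525/598 nm.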
VACV mCherry inh = vaccinia inhibition (mCherry reporter); Vaccinia virus mCherry reporter infection, fluorescence; Potency, µM (top dose mostly 36.5 µM), inactives show at the highest dose activity change, negative = inhibition, actives largely listed as inhibitors; 310,000 tested, 0.63% active; AID 720579; calls by dose curve; tested in A549 cells; further: nearly all actives have a fitted effect of over 35% in size
* = called active by the depositor; i = inactive; ? = inconclusive; nt = no result given; [ ] = another dose, or the depositor's remark. On the % scale 0 is the no-effect control and ±100 the full control effect; potency means the concentration at half of the fitted maximal effect.

SMILES	FMDV inh	Vaccinia Venus	FBPA Giardia inh	VACV mCherry inh
C[C@]12CC[C@H]3[C@@H](CC[C@]4(O)C[C@@H](O)CC[C@]34C=O)[C@@]1(O)CC[C@@H]2C1=CC(=O)OC1	?	1µM*	nt	1µM*
CC(C)(C)OC(=O)NS(=O)(=O)NOCc1ccccc1	nt	0.9%	nt	-11.7%
CCOC(=O)c1c2c(n(-c3ccc(OC)cc3)c1C)C(=O)C(=O)c1ccccc1-2	12.6µM*	4.47µM*	nt	2.82µM*
O=C(CN1CCCN(S(=O)(=O)c2ccc(Br)cc2)CC1)Nc1cccc(C(F)(F)F)c1	-30.0%	-4.2%	nt	-7.8%
COc1cccc(CN2CCC3(CC2)c2ccccc2[C@@H](NC(=O)c2ccccc2)[C@@H]3O)c1O	-1.2%	-8.5%	nt	-24.2%
O=C(CCl)Nc1ccc(S(=O)(=O)NC2=NCCCCC2)cc1	31.6µM*	?	nt	14.1µM*
CNc1ccc(Br)cc(C(=O)/C=C/c2ccc3c(c2)OCO3)c1=O	?	-7.7%	?	nt
COc1ccc(C2Nc3ccccc3C(=O)N2Cc2ccco2)cc1 (configuration not stated)	nt	-8.6%	nt	i
CCOP(=O)(Nc1ccc2c(c1)C(=NNC(N)=S)c1ccccc1-2)OCC	35.5µM*	?	nt	11.2µM*
CSC(SC)=C(C#N)C(=O)c1ccccc1	15.8µM*	0.0%[7.34 µM]	2.8%	i[7.34 µM]
CC1CCC(C(C)C)C(OC(=O)Cn2c(-c3ccc(Cl)cc3)[n+](C)c3ccccc32)C1 (configuration not stated)	?	10.7%[7.34 µM]	-1.2%	2.2%[7.34 µM]
CC1=C(C#N)C(=O)NC(=O)/C1=C\c1ccc(-c2cc(C)c(C)cc2[N+](=O)[O-])o1	?	-12.3%	?	-0.6%
C/C(Cn1nnc([N+](=O)[O-])n1)=N\NC(=O)c1ccc(O)cc1	-29.0%	nt	?	nt
O=C(CSc1n[nH]c(-c2cccs2)n1)N1CCN(S(=O)(=O)c2ccc3ccccc3c2)CC1	22.4µM*	?	-11.9%	-26.9%
COc1ccc(/C=N/NC(=O)c2cccnc2)cc1COc1ccc([N+](=O)[O-])c(C)c1	39.8µM*	-29.5%	-1.1%	-21.1%
CCCCCc1nc2c(c(=O)c3ccccc3n2C)c(=O)n1C1CCCCCC1	31.6µM*	-12.5%	6.2%	-5.6%
CCOC(=O)C1=C(c2ccccc2)N=c2s/c(=C\c3ccc(O)cc3)c(=O)n2C1c1cccs1 (configuration not stated)	25.1µM*	i	-13.8%	54.2%
C[C@H]1Cc2c(COc3ccccc3)nc3c(c2CO1)CN(S(=O)(=O)c1ccc(C#N)cc1)CC3	nt	nt	2.7%[12.9 µM]	nt
COc1ccc(/C=N/NC(=O)c2ccc(CN3c4cccc5cccc(c45)S3(=O)=O)cc2)cc1	1.4%	-14.7%	-6.5%	-13.9%
NC1=NN=C(c2ccc3c(c2)OCCO3)CS1	11.2µM*	-18.2%	-4.3%	-14.9%
COc1cc(SC)ccc1C(=O)Nc1ccc(Cl)cn1	10µM*	-0.1%	-11.2%	-12.0%
Cc1nnc(Sc2nc3ccccc3o2)c2ccccc12	?	?	-1.7%	?
Cc1cc(O)c(C(C)C)cc1N=Nc1ccccc1C(=O)O	?	14.7%	-13.5%	-15.5%
CCOC(=S)SCC(=O)Nc1ncc(C)s1	25.1µM*	-15.4%	?	?
O=C(Nc1ccc(Br)cc1F)c1cnn2c1NC(=C1CC1)C=C2C(F)F	nt	-14.3%	nt	-16.3%
SMILES	FMDV inh	Vaccinia Venus	FBPA Giardia inh	VACV mCherry inh
O=C(Cc1coc2ccc3ccccc3c12)Nc1nnc(C2CC2)s1	-18.1%	12.5%	-1.2%	12.6µM*
CC(=NNC(=S)N1CCCCC1)c1cccc(C)n1	13.8%	?	nt	0.316µM*
c1ccc(-c2nc(-c3ccccn3)no2)cc1	12.6µM*	-6.9%	-2.4%	i
CC1=NOC(=O)/C1=C/c1ccc(-c2ccc(Cl)cc2)o1	nt	nt	-12.9%	nt
CN(C)c1ccc(/C=C/c2ccnc3ccc4ccccc4c23)cc1	nt	209.6%	nt	165.2%
CN(CC(=O)Nc1ccc(Cl)c(C(F)(F)F)c1)C(=O)C1CCC1	-12.7%	-16.6%	nt	-9.2%
Cc1oc(-c2ccccc2NS(C)(=O)=O)nc1CN(C)Cc1ccc(Cl)cc1	-0.5%	-0.8%	nt	-8.5%
CCOC(=O)c1c(CSc2ccc(C)cc2)oc2ccc(O)cc12	22.4µM*	?	-1.0%	-16.4%
COc1ccc(OC)c2nc3c(C(=O)NCCN(C)C)cccc3nc12	-25.6%	?	nt	?
COc1cccc(Nc2nnc(SCC(=O)Nc3sccc3C(N)=O)s2)c1	15.8µM*	nt	-11.7%	nt
OC(CN1CCCCC1)c1ccccc1 (configuration not stated)	nt	-3.3%	nt	-10.6%
CC(C)Oc1ccc(C(=O)NCC2Cc3cc(F)cc(-c4cnccn4)c3O2)cc1 (configuration not stated)	0.4%	6.7%	nt	-5.8%
Cc1ccccc1-n1nnnc1Sc1nnnn1-c1ccccc1	8.91µM*	?	1.1%	nt
CCOC(=O)N1CCN(c2nc(CN3CCCCC3CCO)nc3c(C)cccc23)CC1 (configuration not stated)	-10.4%	-12.3%	nt	i
COC1=C(OC)C(=O)C(CCCCCCCCCCO)=C(C)C1=O	nt	nt	4.46µM*	nt
O=C(NNc1ccccc1Br)C(O)(c1cccc(C(F)(F)F)c1)c1cccc(C(F)(F)F)c1	35.5µM*	?	-8.7%	11.2µM*
CCOC(=O)c1cnc(SCC(=O)Nc2cc(OC)ccc2OC)nc1N	14.1µM*	?	9.1%	-19.5%
NC(N)=NN=C(c1ccc(F)cc1)c1ccc(C(F)(F)F)cc1	-29.1%	12.6µM*	nt	?
COc1ccc(CN2CCCC(n3cc(C(=O)N4CCCCC4)nn3)C2)c(OC)c1OC (configuration not stated)	?	-7.0%	nt	-6.0%
CC(C)c1ccccc1OCC(=O)NCC(c1cccs1)N1CCOCC1 (configuration not stated)	31.6µM*	?	0.1%	nt
COc1ccccc1CN1CCCC(n2cc(C(=O)N3CCCCC3)nn2)C1 (configuration not stated)	0.0%	-7.9%	nt	-6.1%
O=[N+]([O-])c1cc([N+](=O)[O-])c(Oc2cccnc2Br)cc1NN1CCCCC1	?	?	4.5%	12.6µM*
C(=C\c1nc2ccccc2nc1/C=C/c1ccc2c(c1)OCO2)/c1ccc2c(c1)OCO2	nt	-10.2%	nt	21.6%
O=c1cc(-c2ccccc2O)oc2c(O)c(O)ccc12	nt	nt	6.29µM*	nt
Nc1ccc(-c2cc3ccccc3oc2=O)cc1	1.12µM*	0.1%	-0.9%	-10.8%
SMILES	FMDV inh	Vaccinia Venus	FBPA Giardia inh	VACV mCherry inh
CCCCOC(=O)/C=C\C(=O)OCCCC	-32.0%	-0.1%	5.3%	17.0%
CCN(c1cccc(C(F)(F)F)c1)S(=O)(=O)c1ccc2c(c1)CCN2C(=O)C1CC1	14.1µM*	?	0.9%	?
C=CCc1ccc(OCc2ccc(C(=O)O)o2)c(OC)c1	14.1µM*	-15.8%	11.2%	i
COc1cc(OC)c(OC)cc1CN1CCOc2ccc(CN3CCN(C(C)=O)CC3)cc2C1	-29.7%	-9.9%	nt	-14.9%
CCn1cc(C2=NCCO2)c2ccccc21	-12.0%	?	0.5%	10µM*
COc1ccc(CC(=O)Nc2ccc(-c3nnc(-c4ccccc4)o3)cc2)cc1OC	42.9%	-5.6%	0.9%	i
CN(C)c1ccc(/C=N/Nc2nncc3ccccc23)cc1	7.94µM*	-9.2%	-20.5%	i
Cc1ccc(C(=O)Nc2ccc3ncccc3c2)cc1	14.1µM*	-16.9%	-1.9%	-11.3%
CS(=O)(=O)c1ncc(Cl)c(C(=O)N2CCN(c3cccc(Cl)c3)CC2)n1	17.8µM*	-9.5%[7.34 µM]	nt	-3.9%[7.34 µM]
